From PubChem BioAssay AID1159580 (chemical genetic matrix, 2015)
Out of some 5,500 compounds screened, about 2,000 (36%) were called active. Another 18% or so got no clear call; they are omitted. No stated cut-off is given here; in the data, active means normalized growth mostly below about 0.91 (no sharp cut-off); inconclusive means no clear call, values can overlap the other calls; inactive means mostly above about 0.92. Some of the results follow.

Experiment: chemical genetic growth profiling, strain panel (AID 1159580);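 further: tested at 20 µM; growth read once vehicle control cultures reached saturation at 30 °C; 1 = growth at the plate median or of vehicle wells; lower values mean less growth of the strain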
Conditions: growth OD

Measured: normalized growth

O=C(CCBr)N1CCN(C(=O)CCBr)CC1
inactive: S. cerevisiae deletion strains, locus YJR066W, strain TOR1, hits give low values 0.961 | S. cerevisiae deletion strains, locus YKL009W, strain mrt4, hits give low values 0.993 | S. cerevisiae deletion strains, locus YKL068W, hits give low values 1 | S. cerevisiae deletion strains, locus YKL085W, strain MDH1 (second series), hits give low values 1.01 | S. cerevisiae deletion strains, locus YKL085W, strain MDH1, hits give low values 1.01 | S. cerevisiae deletion strains, locus YKL160W, strain elf1, hits give low values 1.03 | S. cerevisiae deletion strains, locus YKL190W, strain CNB1, hits give low values 1 | S. cerevisiae deletion strains, locus YKR001C, strain vps1, hits give low values 0.997 | S. cerevisiae deletion strains, locus YKR026C, strain gcn3, hits give low values 1.01 | S. cerevisiae deletion strains, locus YKR091W, strain srl3, hits give low values 1.01 | S. cerevisiae deletion strains, locus YLL001W, strain dnm1, hits give low values 1.01 | S. cerevisiae deletion strains, locus YLL026W, hits give low values 1.01 | S. cerevisiae deletion strains, locus YLL041C, strain sdh2, hits give low values 1.01 | S. cerevisiae deletion strains, locus YLR027C, strain aat2, hits give low values 1.02 | S. cerevisiae deletion strains, locus YLR039C, strain RIC1, hits give low values 1 | S. cerevisiae deletion strains, locus YLR058C, strain SHM2, hits give low values 1.01 | S. cerevisiae deletion strains, locus YLR102C, strain apc9, hits give low values 0.991 | S. cerevisiae deletion strains, locus YLR113W, strain HOG1, hits give low values 0.979 | S. cerevisiae deletion strains, locus YLR221C, strain rsa3, hits give low values 1.01 | S. cerevisiae deletion strains, locus YLR258W, strain gsy2, hits give low values 1.02 | S. cerevisiae deletion strains, locus YLR262C, strain YPT6 (second series), hits give low values 1.03 | S. cerevisiae deletion strains, locus YLR262C, strain YPT6, hits give low values 1.02 | S. cerevisiae deletion strains, locus YLR268W, strain sec22, hits give low values 1 | S. cerevisiae deletion strains, locus YLR320W, strain mms22, hits give low values 1.03 | S. cerevisiae deletion strains, locus YLR330W, strain CHS5, hits give low values 1.01 | S. cerevisiae deletion strains, locus YLR342W, strain FKS1 (second series), hits give low values 1 | S. cerevisiae deletion strains, locus YLR342W, strain FKS1, hits give low values 1.02 | S. cerevisiae deletion strains, locus YLR357W, strain rsc2, hits give low values 1 | S. cerevisiae deletion strains, locus YLR370C, strain arc18, hits give low values 1.02 | S. cerevisiae deletion strains, locus YLR371W, strain rom2, hits give low values 0.991 | S. cerevisiae deletion strains, locus YLR384C, strain iki3, hits give low values 1.02 | S. cerevisiae deletion strains, locus YLR418C, strain cdc73, hits give low values 1.01 | S. cerevisiae deletion strains, locus YML016C, strain PPZ1, hits give low values 1.01 | S. cerevisiae deletion strains, locus YML032C, strain rad52, hits give low values 1 | S. cerevisiae deletion strains, locus YML120C, strain ndi1, hits give low values 1.02 | S. cerevisiae deletion strains, locus YML124C, strain tub3, hits give low values 0.991 | S. cerevisiae deletion strains, locus YMR058W, strain fet3, hits give low values 1.01 | S. cerevisiae deletion strains, locus YMR078C, strain ctf18, hits give low values 1.01 | S. cerevisiae deletion strains, locus YMR125W, strain sto1, hits give low values 1.03 | S. cerevisiae deletion strains, locus YMR129W, hits give low values 1.02 | S. cerevisiae deletion strains, locus YMR205C, strain PFK2, hits give low values 1.03 | S. cerevisiae deletion strains, locus YMR223W, strain ubp8, hits give low values 0.999 | S. cerevisiae deletion strains, locus YMR231W, strain pep5, hits give low values 1.03 | S. cerevisiae deletion strains, locus YMR307W, strain GAS1, hits give low values 0.993 | S. cerevisiae deletion strains, locus YNL067W, strain RPL9B, hits give low values 1.01 | S. cerevisiae deletion strains, locus YNL071W, strain lat1, hits give low values 1.02 | S. cerevisiae deletion strains, locus YNL128W, strain TEP1, hits give low values 1.01 | S. cerevisiae deletion strains, locus YNL153C, strain GIM3, hits give low values 1.02 | S. cerevisiae deletion strains, locus YNL183C, strain NPR1, hits give low values 0.936 | S. cerevisiae deletion strains, locus YNL209W, strain ssb2, hits give low values 1.02 | S. cerevisiae deletion strains, locus YNL233W, strain BNI4, hits give low values 1 | S. cerevisiae deletion strains, locus YNL248C, strain rpa49, hits give low values 1.01 | S. cerevisiae deletion strains, locus YNL250W, strain rad50, hits give low values 1.01 | S. cerevisiae deletion strains, locus YNL271C, strain bni1, hits give low values 0.999 | S. cerevisiae deletion strains, locus YNL298W, strain CLA4, hits give low values 1.01 | S. cerevisiae deletion strains, locus YNL307C, strain MCK1, hits give low values 0.997 | S. cerevisiae deletion strains, locus YNL322C, strain KRE1 (second series), hits give low values 1.01 | S. cerevisiae deletion strains, locus YNL322C, strain KRE1, hits give low values 1.01 | S. cerevisiae deletion strains, locus YNR049C, strain mso1, hits give low values 1.01 | S. cerevisiae deletion strains, locus YNR052C, strain pop2, hits give low values 1 | S. cerevisiae deletion strains, locus YOL006C, strain TOP1, hits give low values 1.02 | S. cerevisiae deletion strains, locus YOL012C, strain htz1 0.666 | S. cerevisiae deletion strains, locus YOL147C, strain pex11, hits give low values 0.998 | S. cerevisiae deletion strains, locus YOR001W, strain rrp6, hits give low values 1.01 | S. cerevisiae deletion strains, locus YOR061W, strain CKA2, hits give low values 1.01 | S. cerevisiae deletion strains, locus YOR069W, strain VPS5, hits give low values 1.01 | S. cerevisiae deletion strains, locus YOR070C, strain gyp1, hits give low values 1.02 | S. cerevisiae deletion strains, locus YOR080W, strain dia2, hits give low values 1.02 | S. cerevisiae deletion strains, locus YOR083W, strain WHI5, hits give low values 1.02 | S. cerevisiae deletion strains, locus YOR106W, strain vam3, hits give low values 1.02 | S. cerevisiae deletion strains, locus YOR136W, strain idh2, hits give low values 0.998 | S. cerevisiae deletion strains, locus YOR144C, strain elg1, hits give low values 0.993 | S. cerevisiae deletion strains, locus YOR184W, strain ser1, hits give low values 0.998 | S. cerevisiae deletion strains, locus YOR231W, strain MKK1, hits give low values 0.985 | S. cerevisiae deletion strains, locus YOR265W, strain rbl2, hits give low values 1.01 | S. cerevisiae deletion strains, locus YOR270C, strain vph1, hits give low values 1.08 | S. cerevisiae deletion strains, locus YOR290C, strain snf2, hits give low values 1 | S. cerevisiae deletion strains, locus YOR316C, strain cot1, hits give low values 0.999 | S. cerevisiae deletion strains, locus YPL051W, strain arl3, hits give low values 1.02 | S. cerevisiae deletion strains, locus YPL078C, strain atp4, hits give low values 1.01 | S. cerevisiae deletion strains, locus YPL106C, strain sse1, hits give low values 1.03 | S. cerevisiae deletion strains, locus YPL240C, strain hsp82, hits give low values 1.02 | S. cerevisiae deletion strains, locus YPL241C, strain CIN2, hits give low values 1.01 | S. cerevisiae deletion strains, locus YPL256C, strain CLN2, hits give low values 0.996 | S. cerevisiae deletion strains, locus YPR119W, strain clb2, hits give low values 0.994 | S. cerevisiae deletion strains, locus YPR141C, strain kar3, hits give low values 0.992 | S. cerevisiae deletion strains, locus YPR163C, strain tif3, hits give low values 0.994 | S. cerevisiae deletion strains, locus YPR167C, strain met16, hits give low values 1.01 | S. cerevisiae deletion strains, strain wtn01, hits give low values 0.989 | S. cerevisiae strains, strain wild type, hits give low values 1.01
